# Data taken from the supplement of paper PMC6518042.
# A number with no mark means an inactive call.
# Test system: Pectobacterium parmentieri SCC3193
# Assay: DuctApe activity index (growth/respiration on compound as sole nutrient source, blank-subtracted) (activity index (0-3)); higher = stronger utilization of the compound, active = 3 or more
# Details: nutrient role (plate category): carbon
# Procedure: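 Biolog Phenotype Microarray plates PM1, PM2A (carbon), PM3 (nitrogen) and PM4 (phosphorus/sulfur) inoculated with P. parmentieri SCC3193 in M9-C minimal salts medium with Biolog dye A, and read in the OmniLog for 46 h. Each well was tested in triplicate and the experiment was run twice. DuctApe computed a blank-subtracted activity index (AV, 0-3) from the mean curves; growth is positive at AV >= 3 and negative at AV <= 2.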
row,SMILES,DuctApe activity index
1,NCCc1ccccc1 [Phenylethylamine],0
2,N#C[C@H](O[C@@H]1O[C@H](CO[C@@H]2O[C@H](CO)[C@@H](O)[C@H](O)[C@H]2O)[C@@H](O)[C@H](O)[C@H]1O)c1ccccc1 [Amygdalin],0
3,"NCC(O)c1ccc(O)cc1 (racemic) [D,L-Octopamine]",0
4,NCCc1ccc(O)cc1 [Tyramine],0
5,O=C(O)CCCO [g-Hydroxybutyric acid],0
6,O=C(O)CC(Br)C(=O)O (centres undefined) [Bromosuccinic acid],3 (active)

# Same assay, conditions: nutrient role (plate category): nitrogen
row,SMILES,DuctApe activity index
1,NCCc1ccc(O)cc1 [Tyramine],0
2,CN [Methylamine],0
3,O=[N+]([O-])O [Nitrate],0
4,O=C1NC(=O)C(=O)C(=O)N1 [Alloxan],0
5,NCCc1ccccc1 [b-Phenylethylamine],0
6,CCN [Ethylamine],0

# Same assay, conditions: nutrient role (plate category): phosphate & sulphur
row,SMILES,DuctApe activity index
1,OP(O)(O)=S [Thiophosphate],1.5
2,CN(CC(=O)O)C(=N)NP(=O)(O)O [Phosphocreatine],2
3,CCOP(=O)(OCC)OCC [Triethyl Phosphate],0
4,NCCP(=O)(O)O [2-Aminoethyl Phosphonic acid],0
5,O=PO [Hypophosphite],0
6,OP(O)(=S)S [Dithiophosphate],1.5
7,CCSCCC(N)C(=O)O (racemic) [DL-Ethionine],0
